High-throughput results as filed in PubChem BioAssay.
In the library only some 1.2% were active in any assay of this set; here they are far more common.
RGS8-Gao = regulators of human RGS8-Galphao interaction. P09471. multiplexed bead flow cytometry, RGS8-Galphao binding; actives lie on both sides. response (percent of control binding), % at 10 µM. actives 0.34% (n = 220,000). AID 1423; in the data active = response below about 60% or above about 140%; inactive = in between;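 note: Galphao activated as the GDP aluminium fluoride complex binding bead-coupled RGS8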
Target sequence (P09471 whole entry, looked up): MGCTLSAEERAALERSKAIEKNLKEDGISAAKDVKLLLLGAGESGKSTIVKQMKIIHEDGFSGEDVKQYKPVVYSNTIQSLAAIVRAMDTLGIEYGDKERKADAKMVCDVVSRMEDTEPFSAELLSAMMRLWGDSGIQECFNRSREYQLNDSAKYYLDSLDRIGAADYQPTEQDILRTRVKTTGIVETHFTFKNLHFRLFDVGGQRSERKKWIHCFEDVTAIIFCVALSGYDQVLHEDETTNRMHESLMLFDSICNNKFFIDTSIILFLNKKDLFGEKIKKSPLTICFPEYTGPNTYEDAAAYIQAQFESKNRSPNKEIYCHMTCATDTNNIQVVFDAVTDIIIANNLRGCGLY
RGS16-Gao HTS = RGS16-Galphao interaction regulator (human); O15492+P09471; bead-based flow cytometry RGS16-Galphao binding, fluorescence; actives lie on both sides; binding response (% of control), % at 10 µM; actives 0.38% (n = 220,000); AID 1441; call rule not given here;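 note: Galphao activated by GDP with aluminum fluoride before binding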
Target sequence (O15492 whole entry, looked up): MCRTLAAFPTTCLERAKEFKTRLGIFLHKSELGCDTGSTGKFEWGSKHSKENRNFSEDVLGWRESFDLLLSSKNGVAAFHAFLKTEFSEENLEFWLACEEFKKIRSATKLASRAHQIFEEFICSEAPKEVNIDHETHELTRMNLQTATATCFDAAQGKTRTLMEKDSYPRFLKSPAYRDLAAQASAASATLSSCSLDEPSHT
Target sequence (P09471 whole entry, looked up): as the sequence (P09471 whole entry, looked up) above
GSH fluor = compound fluoresces at 488/530 nm on GSH beads; fluorescence (KMESF) at 10 µM; actives 0.25% (n = 190,000); GSH beads flow cytometry, compound fluorescence 488/530 nm; stronger effect = higher value; in the data active = fluorescence above about 89;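 note: glutathione beads carrying GST-tagged Bcl family fusion proteins plus one bare bead set; values are compound well signal with DMSO vehicle wells as background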
Avidin fluor = compound fluoresces at 488/530 nm on avidin beads | actives 0.38% (n = 220,000) | fluorescence (KMESF) at 10 µM | AID 1775 | compound fluorescence 488/530 nm, flow cytometry; stronger effect = higher value; in the data active = fluorescence above about 47
RGS7-Gao reg = regulators of human RGS7-Galphao interaction; P09471; Multiplexed bead flow cytometry, RGS7-Galphao binding; actives lie on both sides; binding response (% of control), % at 10 µM; actives 0.35% (n = 220,000); AID 1439; in the data active = binding response below about 49% or above about 150%; inconclusive = no clear call, values can overlap the other calls; inactive = in between;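 note: fluorescent Galphao held in activated GDP-AlF4 state binding bead-coupled RGS7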
RGS4-Gao reg = human RGS4-Galphao interaction regulation. binding response (% of control), % at 10 µM. Multiplexed bead flow cytometry, RGS4-Galphao binding; actives lie on both sides. actives 0.33% (n = 220,000). P09471. AID 1415; in the data active = binding response below about 49% or above about 150%; inactive = in between;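 note: fluorescent Galphao activated with aluminum fluoride binding bead-coupled RGS4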
* marks the source's active call; other numbers are inactive results; u = inconclusive; x = no result shown.

SMILES | RGS8-Gao | RGS16-Gao HTS | GSH fluor | Avidin fluor | RGS7-Gao reg | RGS4-Gao reg
COCCN1C(=O)c2ccccc2C(C(=O)Nc2ccc3c(c2)OCCO3)C1c1ccc(F)cc1 (stereo not given) | 99.2 | 96.2 | 8 | 62* | 114.9 | 103.6
COc1cc2c(cc1OC)CN(C1CC(=O)N(c3c(C)cccc3C)C1=O)CC2 (stereo not given) | 100.3 | 99.6 | 10 | 6 | 108.4 | 102.5
NC(=O)C(=CNc1nc(-c2ccc(Cl)c(Cl)c2)cs1)C(N)=O | 101.6 | 103.4 | x | 7 | u | 95.4
Cc1cc2oc(=O)cc(Cn3ccnc3)c2cc1C | 98.5 | 102.5 | 273* | 8 | 96.5 | 102.6
COC(=O)CC1C(=O)NCCN1C(=O)CSc1nnc(Nc2ccc(C)cc2)s1 (stereo not given) | 101.0 | 103.3 | 260* | 17 | 106.0 | 99.1
COc1cc(OC)cc(C(=O)NC2=NCCS2)c1 | 95.3 | 101.6 | 15 | 10 | 102.0 | 97.3
COc1cc(CN2CCN(c3cccc(C)c3C)CC2)cc(Br)c1O | 103.0 | 106.1 | 272* | 8 | 102.3 | 101.9
CCCCN1CC(O)=C(c2nc3ccccc3s2)C1=N | 103.1 | 113.3 | 25 | 110* | 133.2 | 105.1
O=C(O)Cc1csc(NC(=O)c2ccco2)n1 | 98.3 | 96.0 | 276* | 7 | 103.4 | 101.3
O=[N+]([O-])c1cccc(/C=C/c2nc[nH]c2[N+](=O)[O-])c1 | 110.0 | 110.3 | x | 5 | u | 110.8
CC(=O)Nc1ccc(C2(O)COc3ccccc3O2)cc1 (stereo not given) | 100.4 | 107.2 | 262* | 9 | 101.9 | 103.3
CCCn1nc2cc(C(=O)NCCc3ccc(C)cc3)ccc2c1OCC | 104.2 | 113.9 | 12 | 63* | 107.4 | 110.3
O=c1ccc(Oc2nc(N3CCCCC3)nc(N3CCCCC3)n2)n[nH]1 | 100.6 | 111.0 | 13 | 6 | 94.1 | 92.8
Cn1c(=O)c2c(ncn2CC(=O)OCC(=O)Nc2cc(Cl)ccc2Cl)n(C)c1=O | 100.2 | 106.9 | 8 | 11 | 102.1 | 101.6
CC1=C(C(=O)OCC(C)C)C(c2cccc(F)c2)N2C(=O)C(C)SC2=N1 (stereo not given) | 104.8 | 104.8 | 12 | 10 | 100.8 | 102.0
Cc1c(C(=O)OC(C)C)sc(NC(=O)C2CCCO2)c1C(=O)OC(C)C (stereo not given) | 96.0 | 80.6 | 93* | 4 | 94.2 | 96.5
N#Cc1c(Nc2cccc(F)c2)sc2c(O)cc(=O)[nH]c12 | 101.5 | 99.5 | 17 | 11 | u | 102.2
CCCCC1C(C#N)=C(C)NC2=C1C(=O)CC(C)(C)C2 (stereo not given) | 103.3 | 103.6 | 253* | 6 | 103.0 | 100.2
COc1cc(N2CCCC2)c(OC)cc1/C=c1/sc2nc3ccccc3n2c1=O | 105.1 | 165.4 | 61 | 63* | 137.8 | 139.9
O=C(CSc1ccccn1)c1ccc(F)cc1 | 89.2 | 91.9 | 6 | 5 | 90.5 | 87.0
CCN(CC)c1ccc(/C=c2\sc3nnc(-c4ccccc4Cl)n3c2=O)cc1 | 100.4 | 133.4 | 104* | 28 | 125.0 | 133.9
Cn1cccc1Cc1nnc(SCC(=O)NCCc2ccccc2)n1C | 103.1 | 99.8 | 15 | 6 | 101.6 | 103.4
C=CCNC(=O)/C(=C\C=C\c1ccccc1)NC(=O)c1ccc(OCCCC)cc1 | 11.6* | 1.7* | 19 | -2 | 13.2* | 20.1*
C=CCN1C(=O)S/C(=C/c2ccsc2)C1=O | 91.5 | 72.8 | 108* | 4 | 105.8 | 105.5
NS(=O)(=O)c1cc(C(=O)OCC(=O)NC2CC2)ccc1Cl | 107.8 | 110.4 | 38 | 15 | 106.2 | 110.0
SMILES | RGS8-Gao | RGS16-Gao HTS | GSH fluor | Avidin fluor | RGS7-Gao reg | RGS4-Gao reg
N#Cc1c(-c2ccc(Cl)cc2)ccn2nc(C3CCCCC3)nc12 | 102.9 | 101.0 | 262* | 7 | 104.7 | 105.2
O=C(C(Cc1ccccc1)n1cccc1)N1CCCCC1 (stereo not given) | 100.7 | 101.8 | 24 | 6 | 100.1 | 101.8
COc1cc(OC)c(-c2c3cc(O)c(=O)cc-3oc3cc(O)c(O)cc23)cc1OC | 32.2* | 30.1 | 283* | -1 | -3.2* | 36.8*
CCOC(=O)Nc1c(C(=O)OC)[nH]c2cccc(OC)c12 | 102.6 | 124.6 | 28 | 57* | 120.4 | 121.7
COc1ccc(C(=S)N2CCOCC2)cc1OC(=O)c1cc([N+](=O)[O-])c(C)c([N+](=O)[O-])c1 | 100.7 | 103.8 | 16 | 14 | 107.2 | 100.4
Cc1sc2ncnc(Nc3ccccc3)c2c1C | 98.9 | 106.0 | 13 | 92* | 138.2 | 107.8
Cc1nn(CC(=O)NCC2CCCO2)c(=O)c2ccccc12 (stereo not given) | 102.2 | 107.9 | 270* | 9 | 105.8 | 104.0
O=C(NCc1ccccn1)C(C(=O)c1ccc(F)cc1)n1ccccc1=O (stereo not given) | 101.5 | 101.3 | 18 | 56* | 110.5 | 104.3
CCCN(CCC)C1CC(=O)N(Cc2ccccc2)C1=O (stereo not given) | 102.6 | 103.8 | 19 | 58* | 113.5 | 103.0
CCOC(=O)C1CCN(S(=O)(=O)Cc2ccccc2)CC1 | 101.9 | 104.0 | 23 | 36 | 100.8 | 101.5
Cc1ccc(C2=NN(CC(=O)NCc3cccs3)C(=O)CC2)cc1 | 106.2 | 116.7 | 12 | 26 | 101.8 | 101.3
C#Cc1ccc([C@H]2C=C(C(=O)NCc3ccccc3)O[C@@H](OCC)[C@@H]2CCCO)cc1 | 102.8 | 99.9 | 21 | 6 | 101.0 | 100.7
Cc1cc(C)c2c(=O)n(CC(=O)NC3CCCC3)sc2n1 | 81.0 | 41.3 | x | 3 | u | 93.1
COc1cc(-c2nnc(Sc3ccc(C(F)(F)F)cc3[N+](=O)[O-])o2)cc(OC)c1OC | 103.0 | 103.5 | 19 | 72* | 105.9 | 106.3
CCCc1c(C)[nH]c2ccc(C(=O)O)cc2c1=S | 91.9 | 88.9 | x | 7 | u | 96.6
C=CCNC(=O)c1ccc(Cn2c(=S)[nH]c3cc4c(cc3c2=O)OCO4)cc1 | 99.6 | 100.7 | 16 | 47* | 106.9 | 101.1
CN(C(=O)Nc1ccc(C(C)(C)C)cc1)C1CCCCC1 | 98.5 | 98.6 | x | 70* | u | 111.6
Cc1nn(CC(=O)Nc2ccc(S(=O)(=O)N(C)C)cc2)c(C)c1[N+](=O)[O-] | 101.4 | 98.3 | 11 | 10 | 102.8 | 100.4
O=C(NCCc1ccccc1)c1ccco1 | 102.3 | 100.8 | 17 | 31 | 107.1 | 100.9
CC1CN(CC(=O)Nc2ccc([N+](=O)[O-])cc2Br)CC(C)O1 (stereo not given) | 98.4 | 101.5 | 17 | 11 | u | 98.2
CC1Oc2ccccc2N(CC(=O)NCC2CCCO2)C1=O (stereo not given) | 101.9 | 104.4 | 20 | 54* | 108.4 | 102.1
CN(C)C(=O)COC(=O)[C@H](Cc1ccccc1)NC(=O)c1ccco1 | 99.4 | 102.2 | 18 | 53* | 109.2 | 99.4
O=C(CCn1c(=O)sc2ccccc21)NCc1ccco1 | 120.7 | 183.5 | 120* | 14 | 120.2 | 123.4
